# Source: PubChem BioAssay
# PP1 inh: counter-screen for PP5 inhibitors: inhibitors of human PP1-alpha. P62136. purified PP1alpha, OMFP fluorescence. inhibition, % at 6.7 µM. 0.9% of 320,000 active. AID 2235;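 active means inhibition above the mean inhibition of all tested compounds plus 3 SD, computed separately for each screening campaign, cut at about 15% in these data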
# Target sequence (P62136 whole entry, looked up): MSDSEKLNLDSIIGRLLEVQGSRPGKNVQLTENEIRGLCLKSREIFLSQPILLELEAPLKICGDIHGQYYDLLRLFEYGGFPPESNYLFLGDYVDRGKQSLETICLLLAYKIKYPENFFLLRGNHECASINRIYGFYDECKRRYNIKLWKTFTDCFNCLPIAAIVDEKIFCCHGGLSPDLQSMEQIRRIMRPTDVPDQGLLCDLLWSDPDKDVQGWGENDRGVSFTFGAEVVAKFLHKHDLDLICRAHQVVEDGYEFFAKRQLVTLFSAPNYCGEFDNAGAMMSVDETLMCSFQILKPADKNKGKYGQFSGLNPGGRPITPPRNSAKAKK
# Beta cell apopt: blocks beta cell apoptosis. INS-1E cytokine-induced death, ATP luminescence, 48 h; percent of positive-control rescue, neutral wells zero. protection from apoptosis, % (no concentration beside the values). 0.8% of 300,000 active. AID 435005;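 active means Every replicate reaches about 75%, or at least half do and their mean reaches it too, limit read from the data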;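 further: higher means more ATP so stronger rescue from cytokine killing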
# CSC inhib: cancer stem cell inhibition; cancer stem cell-like cells viability, luminescence; 1.1% of 300,000 active; inhibition, % at 7.5 µM; in the data active means inhibition above about 75%; tested in HMLE shEcad cells
# SKKanGAS inh: inhibitors of SKKanGAS S. pyogenes growth in kanamycin (SK-promoter or general growth effect); BacTiter-Glo, 6 h; inhibition, % at 7.5 µM; 1.3% of 300,000 active;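 active means mean replicate score, as percent of positive control median, at least 50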;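 further: strain carries kanamycin resistance gene driven by streptokinase promoter and grows in 40 µg/ml kanamycin; loss of luminescence reflects streptokinase promoter inhibition or plain growth inhibition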
# PP5 primary: blocks human protein phosphatase 5 activity. P53041. purified PP5c, OMFP substrate fluorescence. inhibition, % at 6.7 µM. 0.18% of 320,000 active;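 active means inhibition above the campaign's mean inhibition across all tested compounds plus 3 SD, cut at about 9.5% in these data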
# PP1 confirm: confirmation of human PP1 phosphatase inhibitors; shares compounds with PP1 inh; purified PP1alpha, OMFP substrate fluorescence; inhibition, % at 6.7 µM; 52% of 1,900 active; AID 2358;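 active means mean PP1 inhibition above a set limit taken from the earlier primary screen, cut at about 15% in these data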
# PP5 inh counter: PP5 phosphatase inhibition, counter-screen for PP1 inhibitors. shares compounds with PP1 inh. purified PP5c, OMFP fluorescence. inhibition, % at 6.7 µM. 4% of 1,900 active;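 active means mean PP5 inhibition over triplicate wells above about 9.5% taken from the earlier PP1 screen, limit read from the data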
# Hits are given with their value; . = inactive; / = no result shown. The list is not random: actives were taken first. Their share in the collection is about 3.1%.
SMILES,PP1 inh,Beta cell apopt,CSC inhib,SKKanGAS inh,PP5 primary,PP1 confirm,PP5 inh counter
COc1ccccc1OCCCN1C(=O)C(=O)c2cccc(C)c21,.,.,.,.,.,/,/
COCCNC(=O)CN(CCc1ccccc1)S(=O)(=O)c1ccc(Br)cc1,32.6,.,.,.,.,.,.
Cc1cc(C(=O)N2CCN(c3ccccc3)CC2)no1,26.6,.,.,.,.,.,.
N=c1n(CCN2CCCCC2)c2ccccc2n1CC(=O)c1ccc(Cl)c(Cl)c1,27,.,103,.,.,.,.
CC(Oc1ccc(Cl)cc1Cl)C(=O)NNC(=O)c1ccncc1 (stereo not given),.,.,.,.,.,/,/
CCCCN1C[C@H](Cc2ccccc2)[C@@H](CC(=O)Nc2ccccc2)C1=O,.,.,.,.,.,/,/
O=C(NCCSCc1ccc(Cl)cc1)c1cccs1,.,.,.,.,.,/,/
O=C(O)C1C2CCC(O2)C1C(=O)Nc1ccc(F)cc1 (stereo not given),31,/,.,.,44,.,.
Cc1ccc(/C=C2\SC(=S)N(NS(=O)(=O)c3ccc(C)cc3)C2=O)cc1,.,/,.,.,.,/,/
Cc1ccc(S(=O)(=O)N2CCN(C(=O)C3CCN(C(=O)c4ccccc4C)CC3)CC2)cc1C,.,.,.,.,.,/,/
CN(CC1CCCO1)S(=O)(=O)c1ccc(C(=O)Nc2nc3cc4c(cc3s2)OCO4)cc1 (stereo not given),23.2,.,.,.,.,25.7,.
CCOC(=O)N1CCN(C(=O)CN(c2ccc(Cl)c(C(F)(F)F)c2)S(C)(=O)=O)CC1,.,.,.,.,.,/,/
COc1ccc(NC(=O)c2cccs2)cn1,.,.,.,.,.,/,/
Cc1cc(/C=C(\C#N)C(=O)Nc2ccc(F)cc2)c(C)n1-c1ccc(N2CCOCC2)c([N+](=O)[O-])c1,.,.,.,.,.,/,/
O=C(N/N=C/c1ccccn1)c1cc(-c2cccc3ccccc23)n[nH]1,18.9,.,.,.,.,26.6,.
COC(=O)c1sc(N2C(=O)C(O)=C(C(=O)c3ccc(C)o3)C2c2ccco2)nc1C (stereo not given),.,.,.,.,.,/,/
O=C(O)c1ccc2c(c1)-c1cc(C(=O)O)ccc1S2(=O)=O,.,.,.,.,.,/,/
Cc1c(Cl)cccc1NC(=S)NNS(=O)(=O)c1ccc([N+](=O)[O-])cc1,.,.,.,.,.,/,/
Cc1ccc(C)c(NC(=O)CSc2nc3nc(-c4cccs4)cc(C(F)(F)F)c3c(=O)[nH]2)c1,23,.,96,57,.,.,.
C[C@H](NC(=O)c1nc[nH]c1C(=O)NCCCCCN)C(=O)OCc1ccccc1,.,.,.,.,.,/,/
O=C(CSc1nc2ccsc2c(=O)n1CC1CCC(C(=O)O)CC1)c1ccc(Cl)cc1 (stereo not given),20.0,.,.,.,.,.,.
CC(=O)Nc1ccc(OCCC[n+]2ccccc2)cc1,.,.,.,.,.,/,/
Oc1cccc2cc3cccc(O)c3c(O)c12,34.7,.,.,.,.,23.6,.
C#CCOCCOCCOCCNc1nc(N2CCN(C(=O)CCCCCCCCCCNC(=O)[C@@H](CCC(=O)O)n3cc(CCCCCN)nn3)CC2)nc(N2CCN(C(=O)CCCCCCCCCCNC(=O)[C@H](CCCCN)n3cc(C[C@@H](C)CC)nn3)CC2)n1,18,.,.,/,.,.,.
CCc1c(-c2ccccc2)[n+](=O)c2c(n1[O-])CCC2,.,.,.,.,.,/,/
